Hits are enriched below; roughly 9% of the tested compounds scored in any of these assays.
BAZ2B inh: inhibitors of human BAZ2B bromodomain; AlphaScreen BAZ2B-H3K14Ac peptide displacement; Q9UIF8; 4.4% of 360,000 active; Potency, µM (top dose mostly 114 µM), usual class: inhibitors; further: nearly all actives have a fitted effect of over 60% in size
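AlphaScreen luminescence quantifies BAZ2B engagement of H3K14Ac peptide; the protein and biotinylated peptide are both at 50 nM final, buffer PBS pH 7.4 with 0.01% Tween-20, all steps at room temperature.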
JMJD2A Tudor inh: inhibitors of human JMJD2A Tudor domain | O75164 | AlphaScreen JMJD2A-Tudor / H3K4me3 peptide binding | Potency, µM (doses to about 114 µM), most hits filed as inhibitors | 4.4% of 390,000 active | AID 504339; further: nearly all actives have a fitted effect of over 50% in size
PLK1 PBD block: blocks phosphopeptide binding to human PLK1 polo-box domain; 2.8% of 360,000 active; Potency, µM, most hits filed as inhibitors; P53350; Plk1 PBD binding of FITC phosphopeptide, fluorescence polarization; further: series mostly up to about 57 µM; nearly all actives have a fitted effect of over 65% in size
12-LOX inh: blocks human arachidonate 12S-lipoxygenase | purified 12hLO, xylenol orange hydroperoxide absorbance | Potency, µM (titrated, usually from 108 µM), most hits filed as inhibitors | 1.1% of 580,000 active | P18054 | AID 1671190
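Purified human 12hLO at 150 nM in 25 mM Hepes, 0.01% Triton X-100, pH 7.0, preincubated 15 min at room temperature with compound. Reaction started with 40 uM arachidonic acid, 30 min at room temperature. Hydroperoxide measured by Fe-xylenol orange, 573/405 nm absorbance ratio.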
G9a inh: inhibitors of human histone lysine methyltransferase G9a; AID 504332; 8.8% of 350,000 active; Q96KQ7; Potency, µM (series often up to 102 µM), actives largely listed as inhibitors; G9a H3K9 monomethylation, AlphaScreen, 2 h; further: nearly all actives have a fitted effect of over 75% in size
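Enzyme 20 nM + cpd, 15 min RT; add b-H3K9 pep 500 nM / SAM 20 uM; 2 h RT; anti-H3K9me1 Ab 0.5 ug/mL + SA donor / anti-rabbit acceptor beads 20 ug/mL each, 10 min; AlphaScreen read.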
HP1b binding inh: inhibitors of HP1-beta chromodomain binding to methylated histone tails. P83916. AlphaScreen HP1-beta / biotin-H3K9me3 peptide binding. Potency, µM (series often up to 114 µM), hits mostly inhibitors. 0.56% of 390,000 active; further: nearly all actives have a fitted effect of over 70% in size
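Compound inhibition of the preformed complex between 50 nM HP1-beta and 50 nM biotinylated H3K9me3 peptide was read by AlphaScreen. Buffer was PBS pH 7.4 with 0.01% Tween-20. Incubations ran 30 min at room temperature, with 10 ug/mL donor/acceptor beads.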
Hits are given with their value; n = inactive; u = inconclusive; x = not tested or not shown; [ ] = another dose, or the depositor's remark. The call rests on the fitted dose curve; in most records, active means well fitted curve in the direction sought with a large enough effect; inconclusive means small, poorly fitted or top-dose-only effect, or another doubt; inactive means no such curve, though single readings can be large; an effect the other way counts as inactive or inconclusive.

SMILES	BAZ2B inh	JMJD2A Tudor inh	PLK1 PBD block	12-LOX inh	G9a inh	HP1b binding inh
COCCCNC(=O)CSc1ccc(C)c(C)c1	x	x	x	n	x	x
Cc1ccc2occ(/C=N/O)c(=O)c2c1	n	n	n	n	n	n
COc1cc2ncnc(NCc3cccc(Cl)c3)c2cc1OC	n	n	n	n	39.8µM	n
COc1ccc(NS(=O)(=O)c2cccc(C(=O)N3CCN(Cc4ccc5c(c4)OCO5)CC3)c2)cc1	n	n	n	n	u	n
CC(C)N=c1cc2n(-c3ccc(Cl)cc3)c3ccccc3nc-2cc1Nc1ccc(Cl)cc1	x	7.1µM	n	n	2.5µM	4.5µM
CN(c1ccc(-c2csc(NC3CCCC3)n2)cc1)S(C)(=O)=O	x	x	x	16µM	x	x
CCCOC(=O)c1cccc(Nc2nc(C(=O)OCC)nc3ccccc23)c1	n	n	x	n	n	n
CCOc1ccc(C(O)(CCC(C)C)C(CN2CCOCC2)c2ccccc2)cc1 (stereo not given)	n	n	n	u	n	n
COCCCNCCOCCSc1ccc(Cl)cc1	u	1.8µM	n	n	u	u
N#Cc1ccccc1S(=O)(=O)N1CCN(C(=O)c2cc3c(s2)CCC3)CC1	u	u	n	n	35µM	n
CC1=C(C(=O)Nc2ccccc2F)C(c2cccs2)NC(=S)N1 (stereo not given)	n	n	n	n	n	n
CN(C(=O)CCN1CCCO1)C1CCCN(Cc2ccccc2F)C1 (stereo not given)	n	n	n	n	n	n
COc1ccccc1C(=O)N/C(=C\c1cn(S(=O)(=O)N(C)C)c2ccccc12)C(=O)NCCCN1CCOCC1	n	n	n	n	n	n
O=C(CSc1nnc(-c2cccc(S(=O)(=O)N3CCCCC3)c2)o1)NCCC1=CCCCC1	n	n	21µM	n	n	n
Cc1cccc(-c2nc3c4ccccc4nc(NCCc4ccccc4)n3n2)c1	n	n	x	n	n	n
CCN(CC)c1cccc(OCC(=O)N2c3ccccc3CC2C)c1 (stereo not given)	u	u	n	u	10µM	n
CC[n+]1ccc(C)c2cc(P(=O)(c3ccccc3)c3ccccc3)ccc21	45µM	u	u	u	u	u
CC(C)(CO)NCc1ccc(Br)cc1	n	7.9µM	19µM	n	n	n
CCCc1cc(=O)[nH]c(NCCc2ccccc2)n1	n	n	n	n	n	n
COc1ccc(N2CCN(c3ccc(NC(=O)/C=C\C(=O)O)cc3)CC2)cc1	u	n	n	n	45µM	n
O=S1(=O)c2ccc(Br)cc2N2CCC[C@@H]2CN1Cc1ccc(Cl)cc1	x	n	u	n	x	n
Cc1oc(-c2nc(C#N)c(N3CCN(c4ccccc4)CC3)o2)cc1S(=O)(=O)N(C)C	x	x	x	n	x	x
C[C@@H](NC(=O)c1coc(=O)c(Br)c1)c1ccccc1	n	n	n	n	n	n
Cc1cccc(NS(=O)(=O)c2cccc(C(=O)N3CCCCCC3)c2)c1	n	n	n	n	n	n
CC(NC(=O)/C(C#N)=C/c1cccs1)c1ccccc1 (stereo not given)	n	n	n	n	n	n
SMILES	BAZ2B inh	JMJD2A Tudor inh	PLK1 PBD block	12-LOX inh	G9a inh	HP1b binding inh
CCC1CCCCN1C(=S)NC(=O)c1ccc(F)c(S(=O)(=O)N2CCOCC2)c1 (stereo not given)	n	n	n	n	45µM	n
COc1cccc(-n2nnnc2SCC(=O)Nc2ccc(C(C)=O)cc2)c1	n	u	24µM	n	n	n
COc1c(O)c(=O)n2c3ccccc3c3ccnc1c32	n	u	n	n	u	n
Cc1ccc(C)c(NC(=O)CCn2cnnn2)c1	n	n	30µM	n	n	n
NC(=O)c1oc2ccccc2c1NC(=O)C1CCCCC1	n	n	n	n	n	n
Cc1nc2c(C)cccc2cc1C(=O)N/N=C/c1ccc(C(=O)O)cc1	u	n[11.4 µM]	30µM	n	x	n
Cc1cc(C(=O)Nc2ccc(Br)cc2)cs1	56µM	n	n	n	79µM	n
CC(OC(=O)CN(C)S(=O)(=O)c1ccc(Cl)cc1)C(=O)Nc1ccc(N2CCOCC2)cc1 (stereo not given)	n	n	n	n	n	n
O=C1/C(=C/c2ccc(F)cc2)SC(=S)N1Nc1ncc(C(F)(F)F)cc1Cl	n	63µM	n	u	45µM	n
Cc1cccc(NC(=S)N2CCN(S(=O)(=O)c3ccccc3)CC2)c1	n	n	n	n	u	n
CCCc1cc(C(N)=O)c(NC(=O)c2cc(C)on2)s1	n	n	u	u	u	n
COCCN(CCOC)Cc1cc(=O)oc2ccccc12	x	x	n	18µM	x	x
COC(=O)\C(C(C)=O)=C(/C=C/C=C/N(C)C)N(C)C	35µM	u	n	u	u	n
CCCNC(=O)c1nc(C)n(-c2ccc([N+](=O)[O-])cc2)n1	n	u	27µM	n	n	n
Cc1noc(C)c1CSCC(=O)N(C)CC(=O)Nc1cccc(F)c1	n	n	n	n	x	n
COc1ccc2oc(=O)c(-c3nc(-c4ccc(C)cc4)no3)cc2c1	x	x	x	n	x	x
Cc1cc(OC(=O)c2ccco2)c(Sc2ccccc2[N+](=O)[O-])c(=O)o1	u	u	5.3µM	x	32µM	n
CN(C)CCN(C(=O)c1ccc(N2C(=O)CCC2=O)cc1)c1nc2cc3c(cc2s1)OCO3	x	n	n	n	40µM	n
COc1cc(NS(=O)(=O)c2cccc3nsnc23)cc(OC)c1	56µM	45µM	n	u	2µM	n
COC(=O)c1scc(S(C)(=O)=O)c1-n1cccc1	n	u	29.9µM	n	n	n
Cc1ccc(-c2nnc(Nc3ccc(CC(N)=O)cc3)c3ccccc23)cc1	n	n	n	n	n	n
COc1ccc(C(=O)NCC(c2ccco2)N2CCc3ccccc32)c(OC)c1 (stereo not given)	u	n	n	n	n[2.33 µM]	n
Cc1ccc(NC(=O)C2=CC(c3ccc(C)cc3)=NS(=O)(=O)N2C)cc1	n	u	n	n	39.8µM	n
COc1cc2nc(CN3CCC(Cc4ccccc4)CC3)[nH]c(=O)c2cc1OC	n	n	n	n	n	n
Cc1ccc(C)c(C(=O)NCCN(C)C)c1	n	n	n	n	n	n
SMILES	BAZ2B inh	JMJD2A Tudor inh	PLK1 PBD block	12-LOX inh	G9a inh	HP1b binding inh
COCCCNC(=O)C1CCCN(S(C)(=O)=O)C1 (stereo not given)	n	n	n	n	70.8µM	n
CN(C)S(=O)(=O)c1cccc(-c2nnc(SCCNCCO)n2-c2ccc(F)cc2)c1	79µM	50µM	n	n	u	n
CC(=O)c1cnn(-c2cc(Oc3ccc(S(=O)(=O)c4ccccc4)cc3)ncn2)c1C	x	x	x	n	x	x
CCOc1ccc(S(=O)(=O)NCCC(=O)NCCOc2ccccc2)cc1	n	n	n	n	n[0.501 µM]	n
O=C(OC1CCCCC1)c1ccc2c(c1)C1C=CCC1C(C(=O)O)N2 (stereo not given)	7.08µM	x	x	x	u	x
CCCNC(=O)C(=O)NCC(c1ccc2c(c1)OCO2)N1CCOCC1 (stereo not given)	n	n	x	n	n	n
CCCCn1nc(C(=O)Nc2cccc(S(=O)(=O)N3CCCCCC3)c2)c2ccccc2c1=O	x	x	x	n	x	x
CCCNc1cc(N2CCC(CCC(=O)NCC)CC2)ncn1	x	x	x	n	x	x
CCc1ccc(NC(=O)NCCN2CCN(c3ccc(OC)cc3)CC2)cc1	u	n	n	n	10µM	n

Assay outcomes deposited in PubChem BioAssay by National Center for Advancing Translational Sciences (NCATS).
